Test [1] concerns the target Nuclear receptor coactivator 1 (Homo sapiens) (UniProt Q15788). The experiment in a line: SRC1 coactivator transcriptional activity inhibitors, confirmation, cell-based, luminescence, quadruplicate (AID 588820).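 Also: 0% = DMSO wells and 100% = gossypol 36 µM treated wells.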 Particulars: HEK293 GAL4-SRC1 luciferase reporter, at 3.6 µM, active compounds read high. On the technique in general: In a reporter assay the amount or activity of a reporter protein is the signal.

Test [2] can be described thus: VP16 transactivation inhibitors, counter-screen for SRC1 inhibitor project, cell-based, luminescence, high throughput (AID 588824; in the data active = inhibition above about 25%). As to conditions: cell-based VP16 transactivation luciferase luminescence; at 3.6 µM; active compounds read high. A general note: Counterscreens check selectivity or assay interference.

A number with no mark means an inactive call. Calls of active or inactive are those of the source.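 The calls were made as follows, unless noted: active = mean inhibition above 46.68%, the untreated control wells mean plus 3 SD; inactive = the rest.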

Chain of Nuclear receptor coactivator 1 (Homo sapiens) (Q15788 whole entry, looked up, the tested form may be a part): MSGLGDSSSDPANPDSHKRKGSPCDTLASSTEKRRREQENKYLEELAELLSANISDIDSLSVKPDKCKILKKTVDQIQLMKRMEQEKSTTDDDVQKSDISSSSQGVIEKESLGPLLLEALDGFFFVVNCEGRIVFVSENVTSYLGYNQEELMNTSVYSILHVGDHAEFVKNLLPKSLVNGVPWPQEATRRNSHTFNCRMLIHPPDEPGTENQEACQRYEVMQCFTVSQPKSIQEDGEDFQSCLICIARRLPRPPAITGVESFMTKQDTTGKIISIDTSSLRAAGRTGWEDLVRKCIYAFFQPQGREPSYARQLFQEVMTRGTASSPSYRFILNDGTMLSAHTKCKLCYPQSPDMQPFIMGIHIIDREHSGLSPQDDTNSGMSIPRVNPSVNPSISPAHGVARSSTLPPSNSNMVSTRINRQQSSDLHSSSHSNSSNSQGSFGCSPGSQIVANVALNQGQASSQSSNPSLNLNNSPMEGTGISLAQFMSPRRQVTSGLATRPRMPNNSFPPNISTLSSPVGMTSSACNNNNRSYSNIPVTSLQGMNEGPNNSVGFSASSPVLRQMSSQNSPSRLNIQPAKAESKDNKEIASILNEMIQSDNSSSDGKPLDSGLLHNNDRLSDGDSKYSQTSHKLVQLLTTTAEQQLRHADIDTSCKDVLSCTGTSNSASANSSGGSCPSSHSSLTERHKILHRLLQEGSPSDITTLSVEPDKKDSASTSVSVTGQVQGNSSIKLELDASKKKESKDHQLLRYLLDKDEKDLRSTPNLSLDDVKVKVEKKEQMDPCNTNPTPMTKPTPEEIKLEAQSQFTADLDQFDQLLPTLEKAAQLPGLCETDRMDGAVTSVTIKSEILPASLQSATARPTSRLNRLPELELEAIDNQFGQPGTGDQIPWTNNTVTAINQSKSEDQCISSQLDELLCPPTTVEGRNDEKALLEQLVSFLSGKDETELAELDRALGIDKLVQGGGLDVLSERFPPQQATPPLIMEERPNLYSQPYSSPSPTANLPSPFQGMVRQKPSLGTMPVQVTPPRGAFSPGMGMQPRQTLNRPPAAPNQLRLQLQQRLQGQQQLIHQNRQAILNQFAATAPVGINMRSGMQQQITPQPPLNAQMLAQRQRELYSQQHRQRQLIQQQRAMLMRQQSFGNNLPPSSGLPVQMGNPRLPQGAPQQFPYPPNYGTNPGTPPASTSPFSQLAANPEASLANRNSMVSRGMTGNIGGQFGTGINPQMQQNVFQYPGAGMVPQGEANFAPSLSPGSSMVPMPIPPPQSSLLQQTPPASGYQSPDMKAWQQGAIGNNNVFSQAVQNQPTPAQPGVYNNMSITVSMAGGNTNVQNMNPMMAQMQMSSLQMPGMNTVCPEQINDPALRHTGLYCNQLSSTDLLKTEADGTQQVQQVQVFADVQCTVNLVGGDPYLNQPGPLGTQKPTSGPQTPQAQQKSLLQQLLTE

Consider `Cc1ccoc1C(=O)NCCNC(=O)c1occc1C`, for which the inhibition (commonly the relative decrease from the control value, in per cent) in test [1] is -20.6%; in test [2] it was -15.1%.

Take `CC1Cc2ccccc2N1S(=O)(=O)c1cccc(C(=O)N2CCN(c3ncccn3)CC2)c1` (stereo unspecified): the inhibition in test [1] was 16.5%; in test [2], 77.4% (active).

`Cc1ccccc1CN1CCN(C(=O)CC(C)C)CC1`: the inhibition in test [1] was -18.4%; in test [2], -7.73%.

With `O=C(NCCc1ccc(F)cc1)C(=O)NCC1CCCN1S(=O)(=O)c1ccccc1` (stereo unspecified), the inhibition was -36.4% in test [1] and -2.18% in test [2].

For the compound `COc1cc(C(=O)NCCOc2cc(C)ccc2C(C)C)cc(OC)c1OC`, the figures for the inhibition in test [1] and in test [2] were -14.4% and 23.8%, respectively.

Turning to `CN(C(=O)c1cccc(NC(=O)Cc2ccc(NC(=O)C3CCCN(C(=O)CCc4ccccc4)C3)cc2)c1)C1CCCC1` (stereo unspecified), the inhibition in test [1] is -3.52%; in test [2], 19.6%.

Turning to `CCOC(=O)N1CCN(CC(=O)Nc2ccc(F)c(F)c2)CC1`, the figures for the inhibition in test [1] and in test [2] were -18.7% and -4%, respectively.

Regarding `O=C(CSc1nc2ccccc2[nH]1)Nc1cccc(S(=O)(=O)N2CCOCC2)c1`, the inhibition in test [1] is 3.06%; in test [2] it was -4.53%.

In the case of `O=C(Nc1ccc2c(c1)N(S(=O)(=O)c1cccs1)CCC2)c1c(F)cccc1F`, the inhibition in test [1] was -8.08%; in test [2], -5.05%.

Regarding `CCOC(=O)CNC(c1ccccc1)c1cc(Br)ccc1NC(C)=O` (stereo unspecified), the inhibition is -0.66% in test [1] and 4.71% in test [2].

Take `COc1cc2c(cc1OC)CN(CC(=O)Nc1cccc([N+](=O)[O-])c1)CC2`: the values for the inhibition in test [1] and in test [2] were 4.85% and 6.41%, respectively.

For `N#CCCN(C(=O)COC(=O)c1ccc2c(=O)n3c(nc2c1)CCC3)c1ccc(F)cc1`, the inhibition in test [1] was -14.7%; in test [2] it was 2.54%.

With `Cc1cc2c(OCC(O)CNCc3ccco3)cccc2[nH]1` (stereo unspecified), the inhibition in test [1] is -14.2%; in test [2], -11.1%.

The values above are taken from PubChem BioAssay.
